Screening results as filed in PubChem.
CYP2C9 inh = inhibitors of human CYP2C9 | CYP2C9 Supersomes, luciferin-H conversion, luminescence | P11712 | AID 777 | actives 20% (n = 96,000) | inhibition, % at 5 µM;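 active means blocking of liver enzyme CYP2C9 beyond about 50% at 5 µM, limit read from the data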
Target sequence (P11712 whole entry, looked up): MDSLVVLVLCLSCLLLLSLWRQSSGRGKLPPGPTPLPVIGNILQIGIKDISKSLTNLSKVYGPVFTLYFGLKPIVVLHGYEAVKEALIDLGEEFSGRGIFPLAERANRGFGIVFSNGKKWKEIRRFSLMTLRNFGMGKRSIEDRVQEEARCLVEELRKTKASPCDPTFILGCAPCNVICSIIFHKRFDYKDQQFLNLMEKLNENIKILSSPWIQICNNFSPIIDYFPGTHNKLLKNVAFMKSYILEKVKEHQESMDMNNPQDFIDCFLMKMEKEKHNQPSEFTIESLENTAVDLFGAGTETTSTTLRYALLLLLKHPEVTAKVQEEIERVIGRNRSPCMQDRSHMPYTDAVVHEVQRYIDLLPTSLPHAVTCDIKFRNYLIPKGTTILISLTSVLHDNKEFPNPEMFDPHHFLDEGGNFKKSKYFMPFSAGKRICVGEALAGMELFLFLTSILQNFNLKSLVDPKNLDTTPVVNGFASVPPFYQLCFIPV
PLK1 inh = blocks human PLK1 kinase activity; inhibition, % at 10 µM; recombinant PLK1 kinase, TR-FRET peptide phosphorylation; P53350; AID 619; actives 0.53% (n = 97,000);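 active means inhibition of 50% or more in the single-concentration screen; inactive means inhibition below 50%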;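 further: 0% = DMSO max control and 100% = H-89 dihydrochloride min control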
CYP2C9 activ = increases human cytochrome P450 2C9 activity | activation factor at 5 µM | recombinant CYP2C9, luciferin-H conversion, luminescence; hits give high values; factor 1 = untreated enzyme, 0 = blocked | P11712 | actives 1.4% (n = 96,000);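 active means activation factor of 2 or more for CYP2C9 at a 5 µM dose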;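 further: 0 = sulfaphenazole-blocked wells and 1 = vehicle-only wells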
CYP2C19 inhib = inhibitors of human CYP2C19. P33261. CYP2C19 Supersomes, luciferin-H EGE luminescence, 30 min. inhibition, % at 5 µM. actives 21% (n = 96,000);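 active means CYP2C19 inhibition above a set limit at 5 µM in the primary screen, cut at about 50% in these data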;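 further: plate controls were negative control wells for no effect and 2.5 mM tranylcypromine positive control for full effect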
Plk1 PBD FP = Plk1 (human) PBD binding inhibition; inhibition, %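 (tested at about 20 µM)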; actives 0.13% (n = 97,000); Plk1 PBD phosphopeptide binding, fluorescence polarization; P53350; in the data active means inhibition above about 34%, passing the limit was not always enough
CYP2C19 act = activators of human cytochrome P450 2C19 | P33261 | recombinant CYP2C19, luciferin-H EGE luminescence; hits give high values; 0 = fully inhibited enzyme, 1 = untreated enzyme | activation factor at 5 µM | 96,000 tested, under 10 active | AID 1025;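 active means activation factor of at least 2 at 5 µM in the primary screen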;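 further: 0 = wells with 2.5 mM tranylcypromine and 1 = vehicle-only wells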
PLK1 confirm = PLK1 (human) kinase inhibition, confirmed; inhibition, % at 10 µM; recombinant PLK1 kinase, TR-FRET peptide phosphorylation; actives 20% (n = 210); shares compounds with PLK1 inh;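 active means inhibition at or above 50% in each of two repeat confirmation tests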;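 further: 0% = DMSO max control and 100% = H-89 kinase-blocked min control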
Plk1 interf = counter-screen for Plk1 inhibitors: compound assay interference; shares compounds with PLK1 inh; Plk1 TR-FRET assay interference, compound added post-reaction; inhibition (interference), % at 10 µM; 210 tested, under 10 active; AID 756;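 active means both duplicate runs show 50% or greater inhibition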;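 further: 0% = DMSO max control and 100% = H-89 min control inhibited reaction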
Numbers without * were called inactive; . = no result given. Compounds with a hit are over-represented: about 28% of the library has one in this group of screens.

SMILES | CYP2C9 inh | PLK1 inh | CYP2C9 activ | CYP2C19 inhib | Plk1 PBD FP | CYP2C19 act | PLK1 confirm | Plk1 interf
CCOC(=O)c1ccccc1NC(=O)CSc1ccccc1 | . | -12 | . | . | 1 | . | . | .
N#Cc1c(/N=C/c2ccccc2)oc(-c2ccccc2)c1-c1ccccc1 | . | -5 | . | . | -8 | . | . | .
COc1ccc(C2OC(=O)CC2C(=O)N2CCN(c3cc(Cl)ccc3C)CC2)cc1OC (centres undefined) | 85* | 76* | 0.2 | 73* | -19 | 0.3 | -5 | -52
CC(CNCc1ccc2c(c1)OCO2)NCc1ccc2c(c1)OCO2 (centres undefined) | 6 | 74* | 0.9 | 67* | -2 | 0.3 | -13 | -50
COc1cc2ccccc2cc1C(=O)Nc1ccccc1N1CCN(S(C)(=O)=O)CC1 | 47 | -11 | 0.5 | 50* | -9 | 0.5 | . | .
Cc1cc(OCC(=O)NCCCN(C)C)cc(C)c1Br | -23 | -7 | 1.2 | 8 | 26 | 0.9 | . | .
O=C(CSc1nnc(Cc2ccccc2)n1-c1cccc(Cl)c1)N1CCOCC1 | 20 | -6 | 0.8 | 16 | 26 | 0.8 | . | .
COC(=O)c1sc2nc(CSc3nc4ccc(C)cc4[nH]3)[nH]c(=O)c2c1C | 44 | 71* | 0.6 | 9 | -9 | 0.9 | 42 | -43
CCOC(=O)CCCNS(=O)(=O)c1c(C)ccc2nsnc12 | . | -5 | . | . | 9 | . | . | .
CCN1C(=O)C(O)(CC(=O)c2ccc3c(c2)OCCO3)c2ccccc21 (centres undefined) | 17 | 72* | 0.8 | 67* | 17 | 0.3 | -11 | -55
CSc1nc2nc(C(F)(F)F)cc(-c3ccccc3)n2n1 | 62* | -12 | 0.4 | 27 | -19 | 0.7 | . | .
CCOc1cccc(OCCCCn2ccnc2)c1 | 89* | -10 | 0.1 | 99* | -11 | 0 | . | .
O=C(CSc1nnc(C2CC2)n1-c1ccccc1)Nc1ccc(N2CCOCC2)cc1 | 30 | 8 | 0.7 | 9 | -4 | 0.9 | . | .
Cc1cc(C)nc(/N=C2\NC(=O)CC(C(=O)O)N2c2ccc(Cl)cc2)n1 (centres undefined) | -4 | -17 | 1 | -7 | 22 | 1.1 | . | .
CC1CCN(CC(C)OC(=O)c2ccc3c(c2)OCCO3)CC1 (centres undefined) | 6 | 70* | 0.9 | 42 | -7 | 0.6 | -6 | -52
Cc1nnc(NC(=O)CSc2nc3c(c(=O)n2C)SC(C)C3)s1 (centres undefined) | 22 | -6 | 0.8 | -3 | 13 | 1 | . | .
CCCc1cc(=O)n2c([nH]c3ccccc32)c1C#N | 56* | -23 | 0.4 | -2 | 8 | 1 | . | .
c1ccc(-c2noc(CN3CCN(c4ccccc4)CC3)n2)cc1 | 45 | 73* | 0.6 | 71* | 15 | 0.3 | -6 | -52
O=C(O)c1ccc2c(c1)[C@@H]1C=CC[C@@H]1[C@H](c1ccccn1)N2 | . | 72* | . | . | -7 | . | 59* | 46
CCOC(=O)Nc1c(O)ccc2oc(C)c(-c3ccccc3)c12 | 24 | -4 | 0.8 | 21 | -3 | 0.8 | . | .
COCCn1c(SCC(N)=O)nnc1-c1c[nH]c2ccccc12 | 12 | 71* | 0.9 | 27 | -31 | 0.7 | 6 | -46
COCCNS(=O)(=O)c1cc(F)ccc1OC | -32 | -5 | 1.3 | 4 | 20 | 1 | . | .
Cc1[nH]n(-c2ccccc2)c(=O)c1C(C[N+](=O)[O-])c1ccc(Br)cc1 (centres undefined) | 95* | 101* | 0.1 | 53* | 2 | 0.5 | -6 | -49
O/N=C/c1cc(Br)ccc1OCc1ccccc1F | . | -3 | . | . | 15 | . | . | .
O=C(Nc1ccc(S(=O)(=O)N2CCC(C(=O)NC3CCCCC3)CC2)cc1)c1ccco1 | 41 | -7 | 0.6 | 26 | 28 | 0.7 | . | .
SMILES | CYP2C9 inh | PLK1 inh | CYP2C9 activ | CYP2C19 inhib | Plk1 PBD FP | CYP2C19 act | PLK1 confirm | Plk1 interf
Cc1ccc(-c2nnc(SCC(=O)Nc3ccccc3N3CCOCC3)o2)cc1 | -1 | -6 | 1 | 6 | 18 | 0.9 | . | .
C=CCc1cc(C)ccc1OCCn1ccnc1 | 95* | 86* | 0.1 | 96* | 9 | 0 | -7 | -61
COc1ccccc1/C=N/n1cnnc1 | -1 | . | 1 | 3 | . | 1 | . | .
Cc1ccc(NC(=O)Cn2c(CCC(=O)O)ccc2-c2cccs2)cc1 | -13 | -5 | 1.1 | 1 | -3 | 1 | . | .
O=C(CCCOc1ccccc1)N1CCN(c2ccc(F)cc2)CC1 | 24 | -7 | 0.8 | 77* | -25 | 0.2 | . | .
C=CCSc1nnc(-c2cc(Br)ccc2N)c(=O)[nH]1 | 72* | 71* | 0.3 | 32 | -24 | 0.7 | -11 | -61
Cc1onc(-c2ccccc2)c1C(=O)NC(C)C | 8 | 78* | 0.9 | 2 | -6 | 1 | -4 | -47
Brc1ccc(Oc2nnnn2-c2ccccc2)cc1 | 81* | 75* | 0.2 | 100* | 5 | 0 | -9 | -45
COc1ccc(OC)c(NC(=O)c2c(NC(=O)c3ccco3)sc3c2CCC3)c1 | 22 | -5 | 0.8 | -8 | -3 | 1.1 | . | .
O=S(=O)(c1ccc(F)cc1)N1CCC(N2CCN(c3ccccc3)CC2)CC1 | . | -9 | . | . | 22 | . | . | .
COc1cccc(NC(=O)CSc2ncnc3c2oc2ccccc23)c1 | 7 | -19 | 0.9 | 6 | -4 | 0.9 | . | .
O=C(NCc1ccco1)c1ccc(Cl)c(S(=O)(=O)N2CCOCC2)c1 | 30 | -14 | 0.7 | 32 | -20 | 0.7 | . | .
COc1ccc(N2Nc3n[nH]c(N)c3N2)cc1 | . | 80* | . | . | 12 | . | 74* | -51
CCOC(=O)Cn1nnnc1C(CC)N(Cc1cccs1)Cc1cc2ccc(OC)cc2[nH]c1=O (centres undefined) | 91* | 1 | 0.1 | 96* | -14 | 0 | . | .
C/C(O)=C\c1nc2ccccc2oc1=O | -14 | 124* | 1.1 | -12 | 9 | 1.1 | -6 | -52
CCCc1cc(C(=O)NCc2cccnc2)no1 | 15 | 1 | 0.9 | 59* | -17 | 0.4 | . | .
C=CCc1c(C)nn(CC(=O)O)c1-c1ccccc1 | 0 | . | 1 | -5 | . | 1 | . | .
COc1ccc(NC(=S)NCCc2ccccc2)c(OC)c1 | 16 | -14 | 0.8 | 90* | -4 | 0.1 | . | .
